From PubChem BioAssay (EPA / NIEHS) come the findings set out here.

Where “and” joins values, the source holds several entries; their conditions need not be identical. Equal values may be shown once. Calls of active or inactive are those of the source. How the source made its calls: active means hit-call score of the fitted dose curve at least 0.9, where 1 is the maximum; inactive means score below 0.9.

Read-out in one assay: not listed separately
In words: BSK_LPS_PGE2: BioMAP Diversity Plus: LPS Assay for Prostaglandin E2 (PGE2) Biomarker Activity (AID 2283082). The following applies: primary human HUVEC with PBMC; actives raise or lower the signal. In outline:
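Primary human endothelial cells and blood mononuclear cells, co-cultured with LPS, receive test chemical; PGE2 ELISA follows at 24 h, with SRB-stained parallel cultures flagging cytotoxicity.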
Turning to `CO[Si](OC)(OC)c1ccccc1`, the outcome was inactive.

As for `CCCCNc1ccc(NCCCC)c2c1C(=O)c1ccccc1C2=O`, the outcome was inactive.

On to `CCO[Si](C)(OCC)OCC`, for which the result was inactive.

For `O=C1CCCN1CCO`, the result was inactive.

On to `CN1C(=O)N(C)C(O)C1O` (stereo not given), for which the result was inactive.

On to `C=CCOc1c(Br)cc(Br)cc1Br`, for which the result was inactive.

With `CCCCCCCCc1ccc(Nc2ccc(CCCCCCCC)cc2)cc1`, the outcome was inactive.

Turning to `O=C(c1ccc(O)cc1)c1ccc(O)cc1O`, the result was inactive.

Take `CCOc1nc(F)cc2nc(S(=O)(=O)Nc3c(Cl)cccc3C(=O)OC)nn12`: the outcome was inactive.

On to `C=CC=CC=CCCCCC`, for which the outcome was inactive.

For the molecule `c1ccc(-c2ccccn2)nc1`, the outcome was inactive.

For `C=CCOCC(O)CCl` (stereo not given), the outcome was inactive.

Take `c1ccc2c(c1)ccc1cc3c(ccc4ccccc43)cc12`: the outcome was inactive.

For `O=C(Nc1ccccc1SSc1ccccc1NC(=O)c1ccccc1)c1ccccc1`, the result was inactive.

Read-out in the next assay: Macrophage colony-stimulating factor (MCSF), CSF1 (gene 1435)
The experiment in a line: BSK_LPS_MCSF: BioMAP Diversity Plus: LPS Assay for Macrophage colony-stimulating factor (MCSF) Biomarker Activity (AID 2283083). The following applies: primary human HUVEC with PBMC; actives raise or lower the signal. The method in brief:
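Bidirectional fitting against DMSO was applied to M-CSF levels read by ELISA at 24 h post-dose. The system pairs human umbilical vein endothelium with peripheral blood mononuclear cells; parallel SRB staining tracked cytotoxicity.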
For the molecule `O=c1c2ccccc2oc2ccccc12`, the result was inactive.

Regarding `COCc1c(C(C)C)nc(C(C)C)c(/C=C/[C@@H](O)C[C@@H](O)CC(=O)O)c1-c1ccc(F)cc1`, the result was inactive.

For the molecule `O=Nc1ccc(O)cc1`, the result was inactive.

For the molecule `N#[N+]c1ccc2c(S(=O)(=O)[O-])cccc2c1O`, the result was inactive.

What is called AC50 is the midpoint of the concentration-response curve, whichever way the signal moves. Turning to `C#CC1(O)CC[C@H]2[C@@H]3CCC4=CCCC[C@@H]4[C@H]3CC[C@@]21C` (stereo not given in full), the AC50 was 29 µM (active).

For `O=C(Cl)c1cc(C(=O)Cl)cc(C(=O)Cl)c1`, the AC50 is 31.1 µM (active).

Turning to `CC(C)C(=O)C(C)C`, the result was inactive.

For the molecule `C=CC(=O)OCC(Br)CBr` (stereo not given), the AC50 is 20 µM (active).

Turning to `CCOC(=O)c1ccccc1C(=C1C=C(Br)C(=O)C(Br)=C1)c1cc(Br)c(O)c(Br)c1`, the AC50 was 18.7 µM (active) and 17.4 µM (active).

Take `c1ccc2c(c1)ccc1ncccc12`: the result was inactive.

Regarding `CCCCC(CC)COC(=O)c1ccccc1O` (stereo not given), the outcome was inactive.

In the case of `CCCCCCCCCCCCCCCC[N+](C)(C)CC`, the AC50 was 2.18 µM (active).

`COc1ccc2nc(N)sc2c1`: the outcome was inactive.

Turning to `CC(C)(c1cc(Br)c(OCCO)c(Br)c1)c1cc(Br)c(OCCO)c(Br)c1`, the result was inactive.

Consider `CCCCC/C=C\C/C=C\CCCCCCCC(=O)OC`, for which the AC50 is 32.5 µM (active).

Regarding `Nc1ccc(N)c(Cl)c1`, the AC50 was 8.8 µM (active) and 15.4 µM (active).

`CC1OC1C1CCC2(C)OC2C1` (stereo not given): the result was inactive.

For the molecule `C=C[Si](OC(C)=O)(OC(C)=O)OC(C)=O`, the result was inactive.

For the molecule `S=C(NC1CCCCC1)NC1CCCCC1`, the outcome was inactive.

`C/C=C\C/C=C/CCCCCCCCOC(C)=O`: the AC50 is 24.7 µM (active).

`CCCCC(CC)COCC1CO1` (stereo not given): the result was inactive.

In the case of `CCO[Si](CCCN=C=O)(OCC)OCC`, the outcome was inactive.

With `CO[Si](OC)(OC)c1ccccc1`, the result was inactive.

In the case of `CCCCNc1ccc(NCCCC)c2c1C(=O)c1ccccc1C2=O`, the result was inactive.

As to `CCO[Si](C)(OCC)OCC`, the outcome was inactive.

On to `O=C1CCCN1CCO`, for which the outcome was inactive.

Take `CN1C(=O)N(C)C(O)C1O` (stereo not given): the result was inactive.

On to `C=CCOc1c(Br)cc(Br)cc1Br`, for which the result was inactive.

Take `CCCCCCCCc1ccc(Nc2ccc(CCCCCCCC)cc2)cc1`: the result was inactive.

For `O=C(c1ccc(O)cc1)c1ccc(O)cc1O`, the result was inactive.

As to `CCOc1nc(F)cc2nc(S(=O)(=O)Nc3c(Cl)cccc3C(=O)OC)nn12`, the result was inactive.

In the case of `C=CC=CC=CCCCCC`, the outcome was inactive.

For the molecule `c1ccc(-c2ccccn2)nc1`, the result was inactive.

In the case of `C=CCOCC(O)CCl` (stereo not given), the outcome was inactive.

For `c1ccc2c(c1)ccc1cc3c(ccc4ccccc43)cc12`, the result was inactive.

For `O=C(Nc1ccccc1SSc1ccccc1NC(=O)c1ccccc1)c1ccccc1`, the AC50 was 5.44 µM (active).
